In PubChem BioAssay AID1159580 (chemical genetic matrix, 2015):
Screen size: about 5,500 compounds; about 2,000 (36%) were called active. Another 18% or so got no clear call; they are omitted. Rule as the data show it: active = normalized growth mostly below about 0.91 (no sharp cut-off); inconclusive = no clear call, values can overlap the other calls; inactive = mostly above about 0.92. This is one part of the list.

Experiment: chemical genetic growth profiling, strain panel (AID 1159580);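 also: tested at 20 µM; growth read once vehicle control cultures reached saturation at 30 °C; 1 = growth at the plate median or of vehicle wells; lower values mean less growth of the strain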
Details: S. cerevisiae deletion strains, growth OD
[1] = locus YAR019C, strain CDC15, hits give low values
[2] = locus YBL105C, strain PKC1, hits give low values
[3] = locus YBR135W, strain CKS1, hits give low values
[4] = locus YBR160W, strain CDC28, hits give low values
[5] = locus YDL017W, strain CDC7, hits give low values
[6] = locus YDL028C, strain MPS1, hits give low values
[7] = locus YDL101C, strain DUN1, hits give low values
[8] = locus YDL108W, strain KIN28, hits give low values
[9] = locus YDL132W, strain cdc53, hits give low values
[10] = locus YDL214C, strain PRR2, hits give low values
[11] = locus YDR052C, strain DBF4, hits give low values
[12] = locus YDR054C, strain cdc34, hits give low values
[13] = locus YDR226W, strain ADK1, hits give low values
[14] = locus YDR477W, strain SNF1, hits give low values
[15] = locus YER123W, strain YCK3, hits give low values
[16] = locus YER133W, strain GLC7, hits give low values
[17] = locus YFL009W, strain cdc4, hits give low values
[18] = locus YFL029C, strain CAK1, hits give low values
[19] = locus YFR003C, strain YPI1, hits give low values
[20] = locus YFR019W, strain FAB1, hits give low values
[21] = locus YGR040W, strain KSS1, hits give low values
[22] = locus YGR052W, strain FMP48, hits give low values
[23] = locus YGR092W, strain DBF2, hits give low values
[24] = locus YHR030C, strain SLT2, hits give low values
[25] = locus YHR079C, strain IRE1, hits give low values
[26] = locus YHR082C, strain KSP1, hits give low values
[27] = locus YHR205W, strain SCH9, hits give low values
[28] = locus YIL147C, strain SLN1, hits give low values
[29] = locus YJL095W, strain BCK1, hits give low values
[30] = locus YJL157C, strain FAR1, hits give low values
[31] = locus YJR016C, strain ILV3, hits give low values
[32] = locus YJR066W, strain TOR1 (second series), hits give low values
[33] = locus YJR066W, strain TOR1, hits give low values
[34] = locus YKL048C, strain ELM1, hits give low values
[35] = locus YKL067W, strain YNK1, hits give low values
[36] = locus YKL101W, strain HSL1, hits give low values
[37] = locus YKL203C, strain TOR2, hits give low values
[38] = locus YLR113W, strain HOG1, hits give low values
[39] = locus YLR133W, strain CKI1, hits give low values
[40] = locus YLR403W, strain SFP1, hits give low values
[41] = locus YML070W, strain DAK1, hits give low values
[42] = locus YMR001C, strain CDC5, hits give low values
[43] = locus YMR205C, strain PFK2 (second series), hits give low values
[44] = locus YNL006W, strain LST8, hits give low values
[45] = locus YNL020C, strain ARK1, hits give low values
[46] = locus YNL161W, strain CBK1, hits give low values
[47] = locus YNL183C, strain NPR1, hits give low values
[48] = locus YNL207W, strain RIO2, hits give low values
[49] = locus YNL307C, strain MCK1 (second series), hits give low values
[50] = locus YOL078W, strain AVO1, hits give low values
[51] = locus YOL136C, strain PFK27, hits give low values
[52] = locus YOR061W, strain CKA2, hits give low values
[53] = locus YOR119C, strain RIO1, hits give low values
[54] = locus YOR231W, strain MKK1, hits give low values
[55] = locus YPL031C, strain PHO85, hits give low values
[56] = locus YPL153C, strain RAD53, hits give low values
[57] = locus YPL204W, strain HRR25, hits give low values
[58] = locus YPL209C, strain IPL1, hits give low values
[59] = locus YPL256C, strain CLN2, hits give low values
[60] = locus YPR025C, strain CCL1, hits give low values
[61] = locus YPR106W, strain ISR1, hits give low values
[62] = locus YPR111W, strain DBF20, hits give low values
[63] = strain NNK1, hits give low values
[64] = strain TSCII, hits give low values

Measured: normalized growth

COc1cccc(C(=O)C(C#N)=C(SC)SC)c1
active: [1] 0.875 | [2] 0.88 | [3] 0.87 | locus YBR136W, strain MEC1, hits give low values 0.879 | [4] 0.878 | [5] 0.881 | [6] 0.884 | [7] 0.901 | [8] 0.894 | [9] 0.874 | [10] 0.429 | [11] 0.879 | [12] 0.855 | [13] 0.87 | [14] 0.393 | [15] 0.256 | [16] 0.295 | [17] 0.869 | [18] 0.872 | [19] 0.88 | [20] 0.287 | locus YFR028C, strain CDC14, hits give low values 0.868 | [21] 0.331 | [22] 0.294 | [23] 0.206 | [24] 0.192 | [25] 0.307 | [26] 0.298 | [27] 0.321 | [28] 0.885 | [29] 0.264 | [30] 0.37 | [31] 0.874 | [32] 0.275 | [33] 0.268 | [34] 0.45 | [35] 0.508 | [36] 0.434 | locus YKL193C, strain SDS22, hits give low values 0.886 | [37] 0.291 | [38] 0.324 | [39] 0.44 | [40] 0.265 | [41] 0.346 | [42] 0.876 | [43] 0.526 | locus YMR277W, strain FCP1, hits give low values 0.881 | [44] 0.887 | [45] 0.432 | [46] 0.871 | [47] 0.298 | [48] 0.88 | locus YNL222W, strain SSU72, hits give low values 0.891 | [49] 0.293 | [50] 0.868 | [51] 0.301 | [52] 0.423 | [53] 0.317 | [54] 0.366 | locus YOR329C, strain SCD5, hits give low values 0.872 | [55] 0.309 | [56] 0.387 | [57] 0.294 | [58] 0.877 | [59] 0.292 | [60] 0.875 | [64] 0.867
inactive: locus YJL128C, strain PBS2, hits give low values 0.89 | [61] 0.893 | [62] 0.902 | [63] 0.89

CSC(SC)=C(C#N)C(=O)c1ccccc1Cl
active: [1] 0.422 | [2] 0.636 | [3] 0.816 | [7] 0.583 | [9] 0.626 | [10] 0.135 | [11] 0.826 | [12] 0.507 | [14] 0.134 | [15] 0.114 | [16] 0.116 | [17] 0.707 | [18] 0.326 | [20] 0.105 | [21] 0.13 | [22] 0.144 | [23] 0.118 | [24] 0.118 | [25] 0.134 | [26] 0.133 | [27] 0.0151 | [29] 0.119 | [30] 0.121 | [31] 0.863 | [32] 0.105 | [33] 0.105 | [34] 0.182 | [35] 0.163 | [36] 0.153 | [37] 0.0997 | [38] 0.147 | [39] 0.132 | [40] 0.0452 | [41] 0.113 | [42] 0.732 | [43] 0.179 | [44] 0.304 | [45] 0.115 | [46] 0.661 | [47] 0.133 | [48] 0.355 | [49] 0.106 | [50] 0.573 | [51] 0.101 | [52] 0.122 | [53] 0.125 | [54] 0.127 | [55] 0.108 | [56] 0.121 | [57] 0.117 | [58] 0.774 | [59] 0.161 | [60] 0.723 | [63] 0.342 | [64] 0.434
inactive: [4] 0.937 | [5] 0.911 | [6] 0.934 | [8] 0.927 | [13] 0.911 | [19] 0.915 | [28] 0.937 | [61] 0.936 | [62] 0.934
